In PubChem BioAssay AID1347141 (National Center for Advancing Translational Sciences (NCATS), 2019) one finds Potency data, which are given here for five compounds.

The list shows a part of the results. Records with an inconclusive call do not appear. Calls of active or inactive are those of the source. Calls follow the shape of the dose curve; as a rule, active = well fitted inhibition curve with a large enough effect; inconclusive = small, poorly fitted or top-dose-only effect; inactive = flat fitted curve, though single readings scatter.

This test in a line: qHTS of pediatric cancer cell lines to identify multiple opportunities for drug repurposing: Orthogonal 3D viability screen for RD cells. Particulars: RD rhabdomyosarcoma 3D spheroid viability, PI/Hoechst imaging, 72 h; series mostly up to 30.7 µM. An excerpt:
Drug repurposing or repositioning has been offered as a strategy for drug development in oncology programs. This approach has special potential for childhood cancers and other rare or orphan diseases, where the expected return on new drug development has been a disincentive to pharmaceuticals. […] In this project we exploit the poly-pharmacology of drugs to discover new indications via phenotypic screening of a panel of 19 well-characterized cell lines derived from solid tumors seen in children and adolescents. The goal is to identify approved drugs with previously unrecognized anticancer properties that has the potential to reveal new mechanisms and biological processes involved in carcinogenesis or drug resistance. We employed a titration-based paradigm (quantitative high-throughput screening or qHTS), where all compounds were tested at multiple concentrations for their effect on cell viability. Concentration-response curves (CRCs) were derived directly from the primary screen, and both potency and efficacy values were used to identify compounds with robust bioactivity profiles. […] These two assays will be used to validate active compounds and assess the correlation of compound's potency in 2D vs 3D cultures on selected cell lines. Assay Submitter: Nathalia J. Martinez, National Center for Advancing Translational Sciences, National Institutes of Health, Rockville, MD, USA; email: natalia.martinez@nih.gov Shen, M et al. Quantitative high-throughput phenotypic screening of pediatric cancer cell lines identifies multiple opportunities for drug repurposing. Oncotarget 2017 Dec 19;9(4):4758-4772. PMID 29435139.
The cells were obtained from University of North Carolina (UNC), Pediatric Preclinical Testing Program (PPT), and Coriell Institute (CI). qHTS viability in 3D culture: Cells were assayed in phenol red-free growth media at a density of 1,000 cells/well, with the exception of Daoy, and SH-N-SH which were assayed at 1,500 cells/ well. Thirty muL of cells were dispensed into 384-well, ULA, round bottom plates (Corning) using a Multidrop dispenser. Plates were spun down at 1,000 rpm for 1 min and incubated at 37 degrees C, 5% CO2, under a humidified atmosphere for either 24 (Daoy) or 48 hours (all other cell lines) to allow spheroid formation. Ninety-two nanoliter of compounds and controls (neutral control DMSO or positive control bortezomib at final concentrations of 0.5 µM) were subsequently transferred via GNF Pintool. Plates were sealed using a breathable seal (Diversified Biotech, Dedham, MA) and incubated for 72 hours at 37 degrees C. Spheroid viability was first determined by high-content imaging using Hoechst 33342 and Propidium Iodide (PI, ThermoFisher Scientific), followed by addition of CellTiter-Glo 3D (Promega). Specifically, 3 µL/well of PBS containing a 1:500 dilution of both dyes was dispensed using Multidrop. Dyes were incubated for 1 hour before imaging using the Celigo Image Cytometer. Then, 20 µl of CellTiter-Glo 3D were added per well. Plates were incubated for 30 min at RT on a VWR microplate shaker (300 rpm) and analyzed for luminescence intensity using a ViewLux High-throughput CCD imager equipped with clear filters. Image analysis was done using the Celigo Tumorsphere 1+2+3 application software as previously described. […] The data were exported to Excel, and the average fluorescent intensities were used to calculate the ratio of PI over Hoechst, which was used to quantify viability. […]
Background: qHTS replaces the single test concentration by a dilution series.
On to `CC(NCc1ccc2c(c1)nc(NC(=O)c1ccc(-c3cn[nH]c3)s1)n2CC(C)(C)O)C(C)(C)C` (stereo not given), for which the Potency was 0.81 µM (active).
Under `C=C1C(=CC=C2CCC[C@]3(C)[C@@H]([C@H](C)C=C[C@H](C)C(C)C)CC[C@@H]23)C[C@@H](O)C[C@@H]1O` stands “inactive”.
Take `CC1(C)O[C@@H]2C[C@@H]3[C@H]4C[C@@H](F)C5=CC(=O)C=C[C@]5(C)[C@@]4(F)[C@@H](O)C[C@]3(C)[C@]2(C(=O)CO)O1`: the Potency was 10.2 µM (active).
In the case of `CC[C@H]1CN2CCc3cc(OC)c(OC)cc3[C@@H]2C[C@@H]1C[C@H]1NCCc2cc(OC)c(OC)cc21` it was 2.04 µM (active).
Take `CC[C@]1(O)C[C@@H]2CN(CCc3c([nH]c4ccccc34)[C@@](C(=O)OC)(c3cc4c(cc3OC)N(C)[C@H]3[C@@](O)(C(=O)OC)[C@H](OC(C)=O)[C@]5(CC)C=CCN6CC[C@]43[C@@H]65)C2)C1`: the Potency was 0.0456 µM (active).
